# Laboratory results published in PubChem BioAssay AID588855 (National Center for Advancing Translational Sciences (NCATS), 2011).
# Among all 410,000 compounds or so, about 5,000 (1.2%) were called active. Roughly 13% stayed inconclusive and do not appear here. This is one part of a sample in which actives are shown more often than they occur. Calls come from the whole dose curve; as a rule, active = well fitted inhibition curve with a large enough effect; inconclusive = small, poorly fitted or top-dose-only effect; inactive = no such curve, though single readings can be large or run the other way.
# Experiment: qHTS for Inhibitors of TGF-b; note: nearly all actives have a fitted effect of over 65% in size
# Conditions: HepG2 CAGA-GFP TGF-b/SMAD3 reporter, GFP fluorescence, 18 h, TGF-beta stimulated, 500 pg/mL final; series mostly up to 46.1 µM; activity, negative = inhibition: at the top concentration
# Method in brief: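 Smad-responsive CAGA-GFP expression was quantified in HEPG2 cells exposed to compounds and 500 pg/mL final TGF-beta for 18 h at 37 degrees C; unstimulated wells defined full inhibition.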
# % is set by controls: 0 for no effect and ±100 for the full control effect; potency is the fitted concentration of half-maximal effect.
SMILES,"activity, negative = inhibition",Potency
Cc1ccc(OCCOc2cccc(/C=N/NC(N)=O)c2)cc1,0% (inactive),
O=C(C1COc2ccccc2O1)N(Cc1cccnc1)c1nc2c(F)cc(F)cc2s1 (stereo unspecified),-13.3% (inactive),
Cc1csc(NCC(=O)c2c[nH]c3ccccc23)n1,-1.4% (inactive),
COc1ccc(CCNC(=O)C(=O)NCC(c2ccco2)S(=O)(=O)c2cccs2)cc1OC (stereo unspecified),1.36% (inactive),
CCCCOc1ccc(C(=O)N2CC(=O)Nc3ccc(Br)cc3C2c2ccc(F)cc2)cc1 (stereo unspecified),-36% (inactive),
Cc1ccc(C)c(S(=O)(=O)N2CCN(CC(=O)Nc3ccc([N+](=O)[O-])cc3)CC2)c1,,8.91 µM (active)
Cc1ccc(-c2cn3c(n2)sc2cc(C(=O)NCCCc4ccccc4)ccc23)cc1,19.4% (inactive),
COc1ccc(OC)c(CNC(=O)c2c3c(nc4ccccc24)C(=O)N(C2CCCCC2)C3)c1,17.7% (inactive),
Cc1cc(C)c(/C=C/c2onc(C)c2S(=O)(=O)N2CCC(C(=O)Nc3ccc(Cl)cc3C)CC2)c(C)c1,-0.14% (inactive),
Cc1ccc(C)c(NC(CC(=O)c2ccccc2)C(=O)OCC(=O)c2cccs2)c1 (stereo unspecified),-23.2% (inactive),
Cc1ccc(-c2nnc3ccc(SCC(N)=O)nn23)cc1,0.378% (inactive),
CCN1CCc2nc3sc(C(=O)Nc4ccccc4OC(F)(F)F)c(N)c3cc2C1,44.2% (inactive),
Cc1cccc(NC(=S)NCCN(C2CCCCC2)C2CCCC2)c1,,17.8 µM (active)
O=C1CC(c2ccc(F)cc2F)c2cc3c(cc2N1)OCO3 (stereo unspecified),-29.4% (inactive),
COc1ccc(NS(=O)(=O)c2cc(NC(=O)/C=C/c3cc(OC)c(OC)c(OC)c3)ccc2N2CCCCC2)cc1,0% (inactive),
CCCN(CCC)CCCNC(=O)Cn1cc2c(n1)-c1c(oc(C(=O)N3CCCC3)c1C)CC2,-28.1% (inactive),
COC(=O)c1ccc(NC(=O)CSc2n[nH]c(-c3ccccc3)n2)cc1,-26.8% (inactive),
COc1ccc(OCCn2cc(C(=O)C3CCCCC3)c3ccccc32)cc1,-6.4% (inactive),
COc1ccc(C(F)(F)F)cc1NC(=O)c1sc2nc(-c3cccs3)ccc2c1N,7.6% (inactive),
Cc1ccc(-c2nc3ccc(Cl)cn3c2Cc2ccccc2)cc1,-0.0475% (inactive),
Cc1ccc(NC(=O)c2cc3cc(C)ccc3n2C)cc1,-0.488% (inactive),
Cc1ccc(S(=O)(=O)N2CCN(CC(=O)N/N=C/c3ccc(Br)s3)CC2)cc1,0% (inactive),
CCN1CCN(c2ccc(/C=C/c3ccnc4ccccc34)cc2)CC1,-1.72% (inactive),
Cc1onc(-c2ccc(F)cc2F)c1C(=O)Nc1cccc(C(F)(F)F)c1,,12.6 µM (active)
COc1ccc(CNC(=O)CCc2c(C)nn(-c3ccc(N4CCCC4)nn3)c2C)cc1,-14% (inactive),
COc1cccc(-c2n[nH]c3c2C(c2cccc(O)c2)N(C)C3=O)c1 (stereo unspecified),-2.1% (inactive),

SMILES,"activity, negative = inhibition",Potency
O=S(=O)(c1ccccc1)N1CCc2ccccc21,-0.156% (inactive),
COC(=O)c1ccc(-c2nc3cc(NC(C)=O)ccc3o2)cc1,1.43% (inactive),
Cc1nn(C(C)C(=O)Nc2ccc(C(C)C)cc2)c(=O)c2c1sc1ccccc12 (stereo unspecified),25.1% (inactive),
COc1cc(SC#N)ccc1N=Cc1c(C)[nH]n(-c2ccc(C)cc2)c1=O,,10 µM (active)
COc1ccccc1NC(=O)/C=C/C(N)=O,,12.6 µM (active)
CNC(=O)C[C@H]1C(=O)N(c2ccc(OC)cc2)C[C@@H]1Cc1ccccc1,-0.75% (inactive),
Cc1cc(-c2n[nH]c(=S)n2/N=C/C(Br)=C/c2ccccc2)n[nH]1,,7.08 µM (active)
COc1ccc(C2NC(=O)N(C)C3=C2C(=O)N(c2ccc(C(=O)O)cc2)C3)cc1 (stereo unspecified),-4.1% (inactive),
CCn1c(CNC(=O)C23CC4CC(CC(C4)C2)C3)nnc1SCC(=O)Nc1ccc(OC)cc1,-22.1% (inactive),
COc1ccccc1CNC(=O)c1ccccc1NC(=O)c1nsc2ccccc12,-0.608% (inactive),
COc1ccc(/C=C/c2ccnc3ccccc23)cc1OC,-22.7% (inactive),
Cc1ccc(NC(=O)CCNC(=O)c2ccc([N+](=O)[O-])cc2)cc1S(=O)(=O)N1CCOCC1,1.06% (inactive),
Cc1cccc(NC(=O)CCn2c(=O)oc3ccccc32)c1,3.62% (inactive),
COc1ccccc1N1CCN(/N=C\C(Br)=C\c2ccccc2)CC1,-15.2% (inactive),
C=CCSc1nsc(NC(=O)Nc2cccc(C(C)=O)c2)n1,,3.55 µM (active)
CC(C)(C)c1ccc(C(=O)C[N+]2(C)CCCc3ccccc32)cc1 (stereo unspecified),-15.7% (inactive),
Cc1ccc(S(=O)(=O)N2CCN(c3nc(-n4cnc5ccccc54)nc4ccccc34)CC2)cc1,20.7% (inactive),
O=C(c1snnc1-c1ccccc1)N1CCOCC1,-0.268% (inactive),
CC(C)c1ccc2c(c1)c(SC(C)(C)C)c(CC(C)(C)C(=O)O)n2Cc1ccc(Cl)cc1,,10 µM (active)
CCOC(=O)c1ccc(NC(=O)c2nc(SCc3ccc(F)cc3)ncc2Cl)cc1,-12.1% (inactive),
CCS(=O)(=O)c1ncc(N(Cc2ccc(F)cc2)Cc2ccco2)c(C(=O)Nc2cc(C)ccc2C)n1,1.57% (inactive),
C[C@]12c3[nH]c4ccc(Cl)cc4c3CCN1C(=O)[C@@H](CC(=O)NCCCn1ccnc1)C[C@@H]2C(=O)N1CCOCC1,-17.1% (inactive),
CCOc1ccc(NC(=O)c2c(NC(=O)Cc3ccccc3)sc3c2CCCCC3)cc1,-10.5% (inactive),
CCCOc1ccccc1C1CC(=O)Nc2cc3c(cc21)OCO3 (stereo unspecified),,7.08 µM (active)
O=C(CC(c1cccs1)N1Cc2ccccc2C1=O)Nc1ccc(F)cc1F (stereo unspecified),-4.03% (inactive),
O=C(Nc1ccccc1C(F)(F)F)c1nc(S(=O)(=O)Cc2ccccc2F)ncc1Cl,,3.16 µM (active)

SMILES,"activity, negative = inhibition",Potency
CCc1nn(CC(=O)Nc2cc(C)cc(C)c2)c(=O)c2cc3sccc3n12,0.509% (inactive),
Cc1ccc(-n2nnnc2CNC(=O)c2ccccc2C)cc1C,-0.406% (inactive),
CCCCCCCCn1c2c(c(=N)c3c1CCC3)CCCC2,,8.91 µM (active)
COc1ccc2oc(=O)c(-c3cn4c(n3)sc3cc(OC)ccc34)cc2c1,5.81% (inactive),
Cc1cccc(OCCSc2nc3ccccc3n2CC(=O)N2CCCCC2)c1C,,12.6 µM (active)
O=C(NCCCN1CCOCC1)c1cc(-c2ccccc2F)no1,-4.7% (inactive),
Cc1ccc(S(=O)(=O)c2nnn3c2nc(N2CCN(c4ccccc4F)CC2)c2cc(Cl)ccc23)cc1C,8.18% (inactive),
CCOc1ccc(N(CC)C(=O)c2noc3c2COc2ccc(C)cc2-3)cc1,-5.87% (inactive),
COc1ccccc1-c1cc2nc(C)c(CCC(=O)O)c(C)n2n1,25.9% (inactive),
O=C(CSc1nc(=O)[nH]c2c1CCCC2)Nc1cc(C(F)(F)F)ccc1Cl,-0.244% (inactive),
O=C(Nc1ccc(C2CC2(Cl)Cl)cc1)c1cccc([N+](=O)[O-])c1 (stereo unspecified),,15.8 µM (active)
CCOC(=O)CNC(=O)c1cc2c(=O)n3cccc(C)c3nc2s1,0.831% (inactive),
CC(Nc1nc(N2CCN(CCO)CC2)nc2ccccc12)c1ccccc1 (stereo unspecified),-0.933% (inactive),
O=S(=O)(NCc1ccccc1Br)c1ccccc1Br,-10.9% (inactive),
CCOC(=O)c1ccc(NC(=O)CNC(=O)c2ccco2)cc1,1.66% (inactive),
CCN(CCCNC(=O)c1ccc(Sc2ccc(C)cc2)c(NC(C)=O)c1)c1cccc(C)c1,-2.89% (inactive),
Cc1ccc(NC(=O)CN2C(=O)CC(C)Sc3ccccc32)c(C)c1 (stereo unspecified),18.1% (inactive),
CC(C)S(=O)(=O)c1oc(-c2ccc(F)cc2)nc1S(=O)(=O)c1ccc(F)cc1,,1.26 µM (active)
CCc1cccc(CC)c1NC(=S)NCc1ccc2[nH]c(C)cc2c1,-7.74% (inactive),
Cc1ccc(NC(=O)C(=O)NCC(c2cccnc2)N2CCOCC2)cc1 (stereo unspecified),-20.2% (inactive),
Brc1ccc(C2=CC(c3ccco3)n3ncnc3N2)cc1 (stereo unspecified),64.9% (inactive),
CC(=O)c1ccc(N2CCN(C3C(=O)c4ccccc4N3C(C)=O)CC2)cc1 (stereo unspecified),0% (inactive),
Cc1ccccc1S(=O)(=O)NC(=O)C1(C)CCN1C(=O)Cc1ccc(Cl)cc1Cl (stereo unspecified),1.16% (inactive),
COc1ccc(C(=O)NCc2ccc(C)cc2)cc1S(=O)(=O)N1CCCC1,-0.243% (inactive),
O=C(Cc1ccccc1)NNC(=O)C1CCN(c2ncccn2)CC1,2.56% (inactive),
CC1CCN(c2nc3ccc(C(=O)N4CCN(c5ccccc5)CC4)cc3s2)CC1,-18.9% (inactive),

SMILES,"activity, negative = inhibition",Potency
Cc1ccc(C2C=C(c3ccc(Cl)cc3)Nc3nc(NC(=O)CCC(=O)O)nn32)cc1 (stereo unspecified),26.6% (inactive),
CCOc1cc(C2C(C(=O)c3ccco3)=C(O)C(=O)N2Cc2ccccc2)ccc1O (stereo unspecified),-23% (inactive),
CN1C[C@@H](CO)O[C@@H](n2cnc3c(N4CCN(CCO)CC4)ncnc32)C1,27.1% (inactive),
CN1c2ccc(Cl)cc2-c2nc(SCC(=O)Nc3cc(F)ccc3F)ncc2S1(=O)=O,8.76% (inactive),
Cc1cccc(Cn2c(CN3CCC(C(=O)NCc4ccccc4Cl)CC3)cc3ccccc32)c1,-8.43% (inactive),
CC(=O)c1ccc(NS(=O)(=O)c2ccc(-c3cc(C)no3)s2)cc1,0% (inactive),
COc1ccc(Cn2c(C(=O)O)c(CNCc3cccc(OC)c3)c3ccc(C)cc32)cc1,24.5% (inactive),
COc1ccc(SCc2cc(=O)c3ccc(C)c(C)c3[nH]2)cc1,22.7% (inactive),
CN(C)c1ccc(/C=N\Nc2ccc([N+](=O)[O-])cc2[N+](=O)[O-])cc1Cl,11.6% (inactive),
Cc1ccccc1CSc1nc2c([nH]c3ccccc32)c(=O)n1C,-9.83% (inactive),
COC(=O)c1c(NC(=O)c2cc(=O)c3c(C)cc(C)cc3o2)sc2c1CCCC2,5.83% (inactive),
Cn1nc(-c2ccccc2)c(-c2ccccc2)c(C(=O)Nc2ccc(S(N)(=O)=O)cc2)c1=O,-0.749% (inactive),
COc1cccc(Nc2nc3ccccc3c3nncn23)c1,-9.39% (inactive),
CCOc1cccc2sc(N3CCN(C(=O)C4CC4)CC3)nc12,0.888% (inactive),
COc1ccc(NC(=O)CSc2nccn2C2CCCC2)cc1OC,0.0461% (inactive),
COc1ccc(-c2nc3sc(CCNC(=O)C(C)(C)C)c(C)n3n2)cc1,-12.3% (inactive),
CN(C)C1=C2C=CC=CC2/C(=C2/C=Cc3ccccc32)C=C1 (stereo unspecified),4.43% (inactive),
CC1(C)CC(N2CCN(C(c3ccccc3)c3ccccc3)CC2)=CC(=[N+]2CCCCC2)C1,,6.31 µM (active)
Cc1ccc(S(=O)(=O)c2nc(-c3cccs3)oc2NCc2cccnc2)cc1,-15.5% (inactive),
COc1cccc(CNC(=O)c2cc(=O)[nH]c3ccc(S(=O)(=O)N4CCCCC4)cc23)c1,2.25% (inactive),
CN(C)Cc1cn(-c2ccccc2)nc1-c1ccccc1,-2.77% (inactive),
Cc1c(C)n(Cc2ccc(Cl)cc2)c2ccc(C(=O)N3CCN(c4ccccc4F)CC3)cc12,0% (inactive),
COc1ccc(CCNC(=O)c2cnc3sc(N4CCCCCC4)nn3c2=O)cc1OC,-10.2% (inactive),
